In PubChem BioAssay AID623970 (The Scripps Research Institute Molecular Screening Center, 2012):
“And” between values parts separate entries of the source, which are not always exact repeats. Identical values can stand only once. The source holds several records for some structures; these can differ, active in one and inactive in another. The source made the active and inactive calls. Cut-off read from the data, not from the text of the source: active = IC50 below about 90 µM; inactive = the rest.

assay: compound-DNA interaction, SYBR readout – biochemical, fluorescence, artefact control for HCV NS3 helicase inhibitor project, late-stage follow-up (AID 623970); details: DNA binding, SYBR dye displacement fluorescence

SMILES | IC50
Cc1ccc2nc(-c3ccc4nc(-c5ccc(NC(=O)c6ccc(NC(=O)OCC7c8ccccc8-c8ccccc87)cc6)cc5)sc4c3)sc2c1S(=O)(=O)O | 6 µM (active)
CN1CCN(Cc2cc(CN3CCN(C)CC3)c(O)c(=O)c(CN3CCN(C)CC3)c2)CC1 | 72 µM (active)
O=C(CCCCCCC(=O)Nc1ccc(-c2nc3ccccc3[nH]2)cc1)Nc1ccc(-c2nc3ccccc3[nH]2)cc1 | 14 µM (active)
Cc1ccc2nc(-c3ccc4nc(-c5ccc(NC(=O)c6cc(C(F)(F)F)cc(C(F)(F)F)c6)cc5)sc4c3)sc2c1S(=O)(=O)O | 86 µM (active)
Cc1ccc2nc(-c3ccc4nc(-c5ccc(N)cc5)sc4c3)sc2c1S(=O)(=O)O | > 100 µM (inactive) and 23 µM (active)
CCN(CC)c1ccc(-c2nc3ccc(C)c(S(=O)(=O)O)c3s2)cc1 | > 100 µM (inactive)
Cc1ccc2nc(-c3ccc4nc(-c5ccc(NC(=O)c6cc(F)cc(C(F)(F)F)c6)cc5)sc4c3)sc2c1S(=O)(=O)O | > 100 µM (inactive)
Cc1ccc2nc(-c3ccc4nc(-c5ccc(NC(=O)Nc6ccccc6)cc5)sc4c3)sc2c1S(=O)(=O)O | > 100 µM (inactive)
Cc1ccc2nc(-c3ccc4nc(-c5ccc(NC(=O)c6ccc(Cl)cc6)cc5)sc4c3)sc2c1S(=O)(=O)O | 31 µM (active)
Cc1ccc2nc(-c3ccc4nc(-c5ccc(NC(=O)c6ccc(Cl)c(Cl)c6)cc5)sc4c3)sc2c1S(=O)(=O)O | 30 µM (active)
Cc1ccc2nc(-c3ccc4nc(-c5ccc(NC(=O)c6cccc(C(F)(F)F)c6)cc5)sc4c3)sc2c1S(=O)(=O)O | > 100 µM (inactive)
